For assay [1], the target named is T1, ETS1 (UniProt P14921).
T1 sequence: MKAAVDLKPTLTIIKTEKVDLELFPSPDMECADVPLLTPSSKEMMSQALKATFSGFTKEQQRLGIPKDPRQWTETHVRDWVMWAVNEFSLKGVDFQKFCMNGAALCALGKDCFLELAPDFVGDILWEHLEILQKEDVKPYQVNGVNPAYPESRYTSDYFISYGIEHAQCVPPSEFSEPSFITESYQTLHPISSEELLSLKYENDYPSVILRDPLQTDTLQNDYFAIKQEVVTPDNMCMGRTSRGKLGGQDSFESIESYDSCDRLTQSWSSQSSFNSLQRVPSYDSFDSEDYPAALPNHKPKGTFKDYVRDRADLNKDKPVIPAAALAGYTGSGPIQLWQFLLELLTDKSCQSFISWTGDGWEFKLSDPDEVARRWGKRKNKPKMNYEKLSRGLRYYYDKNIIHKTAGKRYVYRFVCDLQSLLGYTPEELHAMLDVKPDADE
The assay can be described thus: ETS1 binding intensity (PBM fluorescence), ETS1 alone (arbitrary fluorescence units); higher = stronger binding. The note with it: ETS1 concentration 1 nM; RUNX1 concentration 0 nM.

Assay [2] concerns the target RUNX1 (UniProt Q01196). The assay can be described thus: RUNX1 binding intensity (PBM fluorescence), RUNX1 alone (arbitrary fluorescence units); higher = stronger binding. The note with it: RUNX1 concentration 2 nM; ETS1 concentration 0 nM. As to the method:
(§1)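 Cooperative gcPBM on 36-bp genomic probes with neighbouring ETS1 and RUNX1 sites. Recombinant human RUNX1 (2 nM) was incubated alone or with ETS1 (25 nM) and detected with anti-RUNX1 antibody plus Alexa488 secondary. Values are medians over 4 replicate spots; the RUNX1+ETS1 data were normalised to the RUNX1-only data. The probes sit in constant array flanks that are not printed.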

The target in assay [3] is T1, ETS1. Briefly: ETS1 binding intensity (PBM fluorescence) in presence of RUNX1, normalised to ETS1-only experiment (arbitrary fluorescence units); higher = stronger binding. The conditions noted are these: ETS1 concentration 1 nM; RUNX1 concentration 25 nM.
Assay [4] concerns the target RUNX1 (UniProt Q01196). Briefly: RUNX1 binding intensity (PBM fluorescence) in presence of ETS1, normalised to RUNX1-only experiment (arbitrary fluorescence units); higher = stronger binding. The note with it: RUNX1 concentration 2 nM; ETS1 concentration 25 nM. Here is the method:
as §1
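Wherever RUNX1 binding intensity (PBM fluorescence) in presence of ETS1, normalised to RUNX1-only experiment is given: Full-length recombinant human ETS1 or RUNX1 bound to double-stranded 36-bp genomic probes on microarrays, detected by protein-specific primary antibody and Alexa488 secondary, spot fluorescence as median of four replicate spots.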
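Wherever RUNX1 binding intensity (PBM fluorescence), RUNX1 alone is given: Full-length recombinant human RUNX1 bound to double-stranded 36-bp genomic probes on a high-density microarray, scored as Alexa488 fluorescence per spot via anti-RUNX1 antibody, median of four replicate spots.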

Sequence of RUNX1 (Q01196 whole entry): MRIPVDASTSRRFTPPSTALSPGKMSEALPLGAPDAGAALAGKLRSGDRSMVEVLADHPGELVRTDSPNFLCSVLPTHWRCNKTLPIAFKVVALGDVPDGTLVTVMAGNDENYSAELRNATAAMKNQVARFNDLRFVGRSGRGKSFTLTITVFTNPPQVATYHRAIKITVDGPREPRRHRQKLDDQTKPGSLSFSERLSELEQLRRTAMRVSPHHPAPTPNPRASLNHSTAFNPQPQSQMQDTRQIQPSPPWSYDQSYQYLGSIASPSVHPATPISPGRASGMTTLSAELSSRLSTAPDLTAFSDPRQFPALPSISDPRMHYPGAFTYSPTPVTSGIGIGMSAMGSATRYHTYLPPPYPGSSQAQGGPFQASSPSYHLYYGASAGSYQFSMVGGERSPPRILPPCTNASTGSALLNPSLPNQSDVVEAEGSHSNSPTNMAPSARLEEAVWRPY

With CCGTGGAAGGAAACGCTGCCAACCGCAACAGAAATG, the ETS1 binding intensity with ETS1 [1] came to 479; with ETS1 [3], 2770. The figures for the RUNX1 binding intensity in the assay with RUNX1 [2] and with RUNX1 [4] were 1700 and 3550, respectively.
In the same order, the values of GAGTACAGGAAATGCAAAGTAAAACCACAGTGAGAT are 1460, 4550, 904 and 1850.
On to AGGCCCCGCCCCTTCCGCCCACAGAGCCCGCCACTT, for which the ETS1 binding intensity in the assay with ETS1 [1] amounted to 779; with ETS1 [3], 1000. Besides, the RUNX1 binding intensity with RUNX1 [2] turned out to be 1100; with RUNX1 [4] it was 1730.
Take GAATGACAGAAGCGGAAACCACATGAAAAAGGTGTT: the ETS1 binding intensity amounted to 2010 with ETS1 [1] and 4230 with ETS1 [3]. The RUNX1 binding intensity came to 913 in the assay with RUNX1 [2] and 1360 in the assay with RUNX1 [4].
On to CCCACCCTCGCCGGAAGCCGAGCGGTTTCTACATCA, for which the ETS1 binding intensity with ETS1 [1] was determined as 2120; in the assay with ETS1 [3] it was 3600. The results for the RUNX1 binding intensity with RUNX1 [2] and with RUNX1 [4] were 1110 and 1540, respectively.
Take GTGGGGCGGGCTTCCGGCGCTCCCACCGCGAGCCGA: the ETS1 binding intensity with ETS1 [1] turned out to be 921; with ETS1 [3], 1050. The RUNX1 binding intensity in the assay with RUNX1 [2] turned out to be 790; with RUNX1 [4], 1500.
Take CTGGTTTCATTTCCGGGTGCGGCTTCTGTCATAAAG: the ETS1 binding intensity worked out at 1900 with ETS1 [1] and 2350 with ETS1 [3]. Besides, the RUNX1 binding intensity with RUNX1 [2] turned out to be 924; with RUNX1 [4], 2460.
As for AATATACGGTGAGGATGTGGGCAAAAAACAAAGAGG, the results for the ETS1 binding intensity with ETS1 [1] and with ETS1 [3] were 1060 and 1270, respectively. Further, the RUNX1 binding intensity with RUNX1 [2] turned out to be 809; with RUNX1 [4], 965.
With CTGTCCGCTACATCCGGGACCTGCGGGACCGCCGAT, the ETS1 binding intensity with ETS1 [1] was determined as 1770; with ETS1 [3], 2430. Besides, the RUNX1 binding intensity in the assay with RUNX1 [2] was found to be 823; with RUNX1 [4], 2300.
As for CTCCGCCTTTCACTTCCTAGTAACCGCCCTCCCTTG, the ETS1 binding intensity with ETS1 [1] was determined as 522; with ETS1 [3], 647. Besides, the values for the RUNX1 binding intensity with RUNX1 [2] and in the assay with RUNX1 [4] were 2190 and 2400, respectively.
As for TATTTCCTGTGCACAGAAGCAGCTGGGCCGCAGAGT, the ETS1 binding intensity with ETS1 [1] amounted to 557; with ETS1 [3], 680. The RUNX1 binding intensity was found to be 697 in the assay with RUNX1 [2] and 1940 with RUNX1 [4].
Consider AGTTTCTCAGCTTCCTGTGTGGTTTTCTTGATCTGC, for which the results for the ETS1 binding intensity with ETS1 [1] and with ETS1 [3] were 1480 and 2630, respectively. The RUNX1 binding intensity with RUNX1 [2] worked out at 1620; with RUNX1 [4], 4280.
As for TTAGCACATCCTGGGTACACAGACCACAGCCTCCTC, the ETS1 binding intensity in the assay with ETS1 [1] turned out to be 367; with ETS1 [3] it was 475. For the same sequence, the RUNX1 binding intensity in the assay with RUNX1 [2] amounted to 972; with RUNX1 [4], 2140.
Taken in the same sequence, the figures for GCAAGGCAACAGGAAATTGTGGGGAAATTTTAAAAA were 3930, 6190, 770 and 1070.

Values taken from the supplement of paper PMC10681739.
